{
  "source": "PubChem BioAssay AID463173",
  "about": "(ICCB-Longwood Screening Facility, Harvard Medical School, 2010)",
  "note": "Screen size: about 52,000 compounds; about 4,300 (8.3%) were called active. What follows is part of a selection rich in actives, with near analogues and random picks from the rest. Values without a mark were called inactive. Rule as the data show it: active = survival mostly below about 52% (no sharp cut-off); inactive = mostly above about 56%.",
  "data": [
    {"system": "DeltatarO mutant", "test": "growth inhibition of S. aureus wild type versus tarO mutant, primary screen, teichoic acid synthesis inhibitors, RN4220, OD600 (AID 463173)", "conditions": "OD600, 18 h, hits give low values, screened at 18.75 µg/mL (by protocol)", "values": [
      {"smiles": "Cc1ccc(NC(=O)CCSCCc2ccccn2)cc1", "survival": "93%"},
      {"smiles": "COc1ccc(-c2noc(-c3nnn(-c4ccc(C(C)C)cc4)c3C)n2)cc1OC", "survival": "67%"},
      {"smiles": "C#CCn1c(/C=C/c2ccc(Cl)cc2)nc2ccccc21", "survival": "10% (active)"},
      {"smiles": "COc1cccc(OCCCn2c(-c3ccc(Cl)cc3)nc3ccccc3c2=O)c1", "survival": "61%"},
      {"smiles": "CCCCOC(=O)c1cccc(NC(=O)/C=C/c2ccccc2Cl)c1", "survival": "14% (active)"},
      {"smiles": "Cc1cc(C)n(-c2nc3ccccc3nc2N2CCN(c3cccc(C)c3C)CC2)n1", "survival": "-6% (active)"},
      {"smiles": "O=C(Nc1ccc(C(=O)N2CCN(c3cccc(Cl)c3)CC2)cc1)c1nsc2ccccc12", "survival": "79%"},
      {"smiles": "CCOc1ccc(C(=O)NCCc2csc(-c3cccnc3)n2)cc1", "survival": "81%"},
      {"smiles": "COc1ccccc1N1CCN(C(c2ccccc2)c2nnc(-c3ccccc3Cl)o2)CC1", "note": "(stereo not given)", "survival": "32% (active)"},
      {"smiles": "CC(C)(C)c1ccc(C(=O)NC2CCSC2=O)cc1", "note": "(stereo not given)", "survival": "92%"},
      {"smiles": "Cc1ccc(NC(=O)Nc2nnc(N(C)C3CCCCC3)s2)c(Cl)c1", "survival": "104%"},
      {"smiles": "COc1ccccc1C1CC(=O)NC(C)=C1C(=O)OC1CCCCCC1", "note": "(stereo not given)", "survival": "86%"},
      {"smiles": "Cc1cc(-n2c(C)nc3ccccc3c2=O)ccc1NC(=O)c1cccc([N+](=O)[O-])c1C", "survival": "0% (active)"},
      {"smiles": "Cc1ccc(N(C)C(=O)c2sc3nc4n(c(=O)c3c2C)CCCC4)cc1C", "survival": "64%"},
      {"smiles": "COCCCNS(=O)(=O)c1cc(-c2onc(C)c2C)ccc1OC", "survival": "115%"},
      {"smiles": "CC(=O)N/C(N)=N\\c1nc(C)c2ccc(C)cc2n1", "survival": "73%"},
      {"smiles": "Cc1ccc(-c2cc3ncc4c(n3n2)-c2cc(F)ccc2OC4)cc1", "survival": "108%"},
      {"smiles": "CCN1CCOC(=O)C1CC(=O)Nc1ccc(Br)cc1", "note": "(stereo not given)", "survival": "44% (active)"},
      {"smiles": "CCOc1ccccc1NC(=O)N1CCN(S(=O)(=O)c2ccc3c(ccn3C)c2)CC1", "survival": "76%"},
      {"smiles": "CCOc1ccc(C2C(C(=O)OC)=C(C)NC3=C2C(=O)c2ccccc23)cc1OC", "note": "(stereo not given)", "survival": "48%"},
      {"smiles": "O=C(Nc1ccc2oc(-c3ccc4ccccc4c3)nc2c1)c1cccc(Cl)c1Cl", "survival": "63%"},
      {"smiles": "COc1ccccc1N1CCN(S(=O)(=O)c2ccc(-c3coc(C)n3)cc2)CC1", "survival": "71%"},
      {"smiles": "CCN1C(=O)/C(=C\\C=C2/N(CC)c3ccc(C(=O)OC)cc3N2CC)SC1=S", "survival": "78%"},
      {"smiles": "COc1ccc(N2CCN(C(=O)c3cccc4ccccc34)CC2)cc1", "survival": "66%"},
      {"smiles": "O=C(NCCc1ccccc1)c1ccc(CSc2nc3ccncc3n2Cc2ccccc2)cc1", "survival": "73%"},
      {"smiles": "COc1ccc(NC(=O)CCS(=O)(=O)c2ccc3nc(C)sc3c2)cc1Cl", "survival": "44%"},
      {"smiles": "CC1Cc2cc(C(=O)NC3CCCCC3)ccc2O1", "note": "(stereo not given)", "survival": "71%"},
      {"smiles": "CCOC(=O)Cn1c(=O)n(CC2CCCO2)c2nc(-c3ccccc3)nc(C(N)=O)c21", "note": "(stereo not given)", "survival": "84%"},
      {"smiles": "COc1ccc(/C=C(\\C#N)c2nc(-c3cc(Cl)ccc3OC)cs2)cc1", "survival": "91%"},
      {"smiles": "COc1ccc(CNC(=O)CCCn2c(=O)c3cccn3c3ccc(F)cc32)cc1OC", "survival": "53%"},
      {"smiles": "CCc1nn(CC(=O)N2CCN(c3cccc(OC)c3)CC2)c(=O)c2cc3occc3n12", "survival": "91%"},
      {"smiles": "Cc1ccccc1CNC(=O)C1CCN(S(=O)(=O)Cc2ccccc2)CC1", "survival": "75%"},
      {"smiles": "Fc1ccc(CNCc2ccccc2)cc1", "survival": "99%"},
      {"smiles": "COc1ccc(NC(=O)CSc2nc(-c3ccco3)cc(C(F)(F)F)n2)cc1Cl", "survival": "38% (active)"},
      {"smiles": "Cc1cc(C)c(NC(=O)Cn2nnc(S(=O)(=O)c3ccc(C)c(C)c3)c2N)c(C)c1", "survival": "96%"},
      {"smiles": "Cc1ccc(CN2C(=O)C3(SCC(=O)N3c3ccc(C)c(C)c3)c3ccccc32)cc1", "note": "(stereo not given)", "survival": "99%"},
      {"smiles": "COc1ccc(CC(=O)Nc2sc3c(c2C(=O)Nc2cccc(C)c2)CCCCC3)cc1", "survival": "43% (active)"},
      {"smiles": "O=C(Nc1nc2c(F)cc(F)cc2s1)c1ccc2c(c1)OCCO2", "survival": "85%"},
      {"smiles": "CCOc1cc(C(=O)Nc2cccc(-c3nc4ccccc4o3)c2)cc(OCC)c1OCC", "survival": "51%"},
      {"smiles": "Cc1nn(CCC(=O)Nc2cc(F)ccc2F)c(=O)c2nn(-c3ccccc3)c(C)c12", "survival": "99%"},
      {"smiles": "Cc1cccc(-c2noc(-c3ccc(N4CCN(C)CC4)c([N+](=O)[O-])c3)n2)c1", "survival": "22% (active)"},
      {"smiles": "Cc1ccccc1Cn1cc(S(=O)(=O)c2ccc(F)cc2)c(=O)c2cc3c(cc21)OCO3", "survival": "68%"},
      {"smiles": "CCC(=O)Nc1ccccc1-c1nc2ccccc2n(CC(=O)c2ccc(C)c(C)c2)c1=O", "survival": "33% (active)"},
      {"smiles": "COc1cccc(N2CCN(c3ncc4c(n3)CCN(Cc3ccc(Br)cc3)C4)CC2)c1", "survival": "79%"},
      {"smiles": "COC(=O)c1ccc(Cn2nnc3c(=O)[nH]c(C4CCCN(S(=O)(=O)c5ccccc5)C4)nc32)cc1", "note": "(stereo not given)", "survival": "99%"},
      {"smiles": "COc1ccc(-n2nc3c(N4CCCC(C(=O)NCCc5ccccc5C)C4)nnc(C)c3c2C)cc1", "note": "(stereo not given)", "survival": "70%"},
      {"smiles": "Cc1nnc(N2CCN(C(=O)NC(C)C)CC2)c2nn(-c3ccccc3)c(C)c12", "survival": "72%"},
      {"smiles": "CCOC(=O)c1ccc(NC(=O)C(Cc2ccccc2)NS(=O)(=O)c2ccc(Br)s2)cc1", "note": "(stereo not given)", "survival": "90%"},
      {"smiles": "O=C(Nc1ccc(Cl)cc1)N1CCC(CN2CCCC2)CC1", "survival": "84%"},
      {"smiles": "COc1cccc(CNC(=O)CSc2nc3ccccc3nc2Cc2ccccc2)c1", "survival": "69%"},
      {"smiles": "CC(=O)Oc1ccc(C(=O)NC2CCSC2=O)cc1", "note": "(stereo not given)", "survival": "72%"},
      {"smiles": "O=C(CSc1nnc(-c2ccccc2)c(-c2ccccc2)n1)Nc1ccccc1Cl", "survival": "75%"},
      {"smiles": "Cc1nc2nc(SCC(=O)NCCc3ccc(Cl)cc3)nn2c(C)c1Cc1c(F)cccc1Cl", "survival": "0% (active)"},
      {"smiles": "Cc1ccc(C)c(NC(=O)C(CC(C)C)N2Cc3ccccc3C2=O)c1", "note": "(stereo not given)", "survival": "134%"},
      {"smiles": "CCCOc1ccc(CNC(=O)C2CCN(C(=O)c3sccc3-n3cccc3)CC2)cc1", "survival": "79%"},
      {"smiles": "COc1cc(NC(=O)N2CCc3c(sc4c3CCCC4)C2c2ccccc2)cc(OC)c1OC", "note": "(stereo not given)", "survival": "103%"},
      {"smiles": "Cc1ccc(Cn2nnc3c(=O)[nH]c(C4CCN(C(=O)Cc5ccccc5F)CC4)nc32)cc1", "survival": "69%"},
      {"smiles": "CCCCNc1nc(Oc2ccc(OCC)nn2)nc(N2CCOCC2)n1", "survival": "77%"},
      {"smiles": "Cc1ccc(CN2c3ccccc3-c3nc(SCC(=O)Nc4c(C)cc(C)cc4C)ncc3S2(=O)=O)cc1", "survival": "128%"},
      {"smiles": "CC(C)NC(=O)C1CC(c2ccc(Cl)cc2)=NO1", "note": "(stereo not given)", "survival": "84%"}
    ]}
  ]
}
